According to ChEMBL document CHEMBL3988442, “University of Dundee, Small-Polar-MMV Screening Library” (2021):
Among all 48,000 compounds or so, about 13,000 (27%) showed an effect of 50% or more. This is one part of the list.

tested on: Wolbachia pipientis; assay: Anti-Wolbachia Cell-Based Screen; assay type: functional; parameters: scale not given: in the data most compounds retested in dose-response had high values; conditions: 5 µM

| SMILES | Percent Effect [%] |
| --- | --- |
| Cl.FC(F)CNc1cnc(C2CCCN2)cn1 (stereo not drawn) | 111.3 |
| CCCn1cc(C(=O)NCc2nnc(-c3ccc(C)nc3)o2)c(C)n1 | 141.9 |
| COc1ccc2c(c1)CCCN(C(C)C(=O)N1CCCC1)C2 (stereo not drawn) | 19.28 |
| CCc1cnc(N)nc1NCc1ccc(OC)cc1OC | -6.529 |
| COc1cccc(OC)c1-c1ccnc2cc(CC(=O)N(C)C)nn12 | 89.81 |
| C=Cn1ncc(CN2C[C@@H]3CCCN3C[C@@H]2CCSC)c1C | 137.5 |
| NC(=O)C1Cn2ccnc2C2(CCN(C(=O)NC3CCCC3)CC2)O1.O=C(O)C(F)(F)F (stereo not drawn) | 99.21 |
| CCNC(=O)CCC(=O)N1CCC(Oc2cc(C)ccc2C)CC1 | 108 |
| CCCNC(=O)CN1CCC(C(=O)Nc2cnn(CC)c2)CC1 | 2.919 |
| COc1cc(C)nc(N2CCN(C(=O)CCc3ccco3)CC2)n1 | 12.06 |
| CN(C)c1cc(C(=O)N2CCN(c3cnccn3)CC2)ccn1 | -5.802 |
| CNC(=O)N1CC[C@@H]2CN(Cc3ccccc3)S(=O)(=O)[C@@H]2CC1 | 102 |
| Cc1nn(C)cc1-c1cc(C(=O)NCC(C)(C)c2ccccc2F)n[nH]1 | 89.7 |
| Cc1nsc(NC(=O)N2CCCCC2CCO)n1 (stereo not drawn) | 17.59 |
| COc1cc(C)nc(N2CCN(C(=O)CNC(C)(C)C)CC2)n1 | -7.081 |
| CC(C)C(=O)N1CCc2nc(C(=O)Nc3cccnc3)sc2CC1 | 0.3042 |
| COCc1nc2cc(NCc3cc[nH]n3)ccc2o1 | -2.175 |
| COC(=O)c1sc(C(NC(=O)c2ccccc2)C2CC2)nc1C (stereo not drawn) | -18.8 |
| CC(=O)N1CCC(n2nccc2-c2cnc(N3CCCC3)nc2)CC1 | 98.34 |
| CN1CCN(c2cc(CNC(=O)c3ccc(=O)[nH]n3)ccn2)CC1 | 7.081 |
| CCc1ccc(CN2CCN(c3ccc(C(N)=O)cn3)CC2)nc1 | 17.95 |
| CN(C)CCNc1ccc(-c2nc(COc3ccccc3)no2)cn1 | -0.8633 |

| SMILES | Percent Effect [%] |
| --- | --- |
| O=C(CN1CCOCS1(=O)=O)NCc1ccccc1 | -2.644 |
| O=C(NCCc1ccccc1)c1cn(CCNCc2cccnc2)nn1 | -1.891 |
| Cc1occc1C(=O)N(CCN(C)C)Cc1ccccn1 | -8.298 |
| Cc1noc([C@@H]2C[C@H](NC(=O)NC3CCCCC3)CN2C)n1 | -10.92 |
| NC(=O)NC(=O)CCN1CCN(CC2CC2)c2ccccc21 | -1.129 |
| CO[C@H]1CCN(Cc2c(C)noc2C)[C@@H]2CN(Cc3cccnc3)C[C@H]12.O=C(O)C(F)(F)F.O=C(O)C(F)(F)F.O=C(O)C(F)(F)F | 114.1 |
| CCn1nc2nc(SCC(=O)O)cc(C(F)F)c2c1C | 86.56 |
| CCS(=O)(=O)N1Cc2ccnn2CC(c2nc(C)no2)C1 (stereo not drawn) | -5.084 |
| COCCN(Cc1ccc(F)cc1Cl)C(=O)c1ccncc1 | -4.791 |
| O=C(NCc1cccnc1-n1cccn1)C1CC(=O)N(CC2CC2)C1 (stereo not drawn) | -9.395 |
| CC(C)C(O)CNC(=O)Nc1ccc(F)c(Cl)c1 (stereo not drawn) | 4.966 |
| CC(C)(O)CN1CC(C)(C)CN(C(=O)CCc2ccccc2)CC1=O | 88.99 |
| COCc1nc(C2CC2)nn1-c1cc(Cl)ccc1OC | -14.4 |
| Cc1ccn(-c2ccccc2NCc2ncc[nH]2)n1 | -9.69 |
| CCOC(=O)CCC(=O)N1CCC(Oc2ccc(C(F)(F)F)cn2)CC1 | 3.938 |
| COCC(C)(CCO)NC(=O)Nc1cccc(F)c1C (stereo not drawn) | -3.176 |
| CN(C)CCOCC1CN(Cc2ccsc2)Cc2ccnn2C1.O=C(O)C(F)(F)F.O=C(O)C(F)(F)F.O=C(O)C(F)(F)F (stereo not drawn) | -16.3 |
| Cc1cc(S(=O)(=O)Nc2onc(C)c2C)sc1C | -16.29 |
| CC(C)c1nc2n(n1)CC(NCc1nc(-c3ccccn3)no1)CC2 (stereo not drawn) | 1.998 |
| Cn1ccnc1CN1CCN(Cc2cc(C#N)ccc2F)CC1 | 0.8662 |
| Cc1nc(CC(=O)NCCNc2nccc(C(F)(F)F)n2)cs1 | -6.146 |
| COCCOC1CCN(C(=O)NCc2coc3ccccc23)CC1 | -1.148 |

| SMILES | Percent Effect [%] |
| --- | --- |
| COC(=O)c1cccc(C(=O)N(C)Cc2cccc(F)c2)c1 | 85.67 |
| Cc1ncsc1C(=O)N1CCCC(c2cc(C(F)F)n3ncnc3n2)C1 (stereo not drawn) | 110.2 |
| Cc1noc(CNC(=O)NCCc2ccc(Cl)cc2)n1 | -5.738 |
| Cc1nc(CNC(=O)Nc2ccc3c(c2)CCCN3C)sc1C | 18.83 |
| CCn1cnnc1CNC(=O)N1CCOC(c2ccc(F)cc2)C1 (stereo not drawn) | -19.34 |
| CCc1n[nH]c(C(=O)N2CCCC3(CN(C)C(=O)O3)C2)c1C (stereo not drawn) | -7.274 |
| CCCN(CC(=O)NC)C(=O)c1ccc(-c2nc(C)cs2)cc1 | 92.57 |
| CN(C)Cc1nc(C(C)(C)NC(=O)C2CC(=O)N(CC3CC3)C2)no1 (stereo not drawn) | -8.829 |
| Cc1noc(C)c1C(=O)N(C)C(C)c1ccncc1 (stereo not drawn) | -19.42 |
| O=C(O)C(F)(F)F.O=C(c1ccccc1)N1C[C@@H]2CCCO[C@@H]2[C@H](N2CCCC2)C1 | 0.7695 |
| CN(C)[C@@H]1CO[C@H](CNC(=O)c2ccccc2)[C@H]1O | 9.178 |
| CO[C@H]1COC[C@@H]1NC(=O)C1(Oc2ccc(Cl)cc2)CCNCC1 | 6.112 |
| CCc1noc(CN2CCCC(Cn3nc(C)nc3C)C2)n1 (stereo not drawn) | 134.9 |
| Cc1cc(NC2CCCN(Cc3ccc(F)cc3)C2)n2nc(C)cc2n1 (stereo not drawn) | 43.11 |
| CN(C)c1nc(NCc2ccccc2Cn2cccn2)ncc1F | 5.014 |
| CN(CCc1cccs1)C1CCCN(Cc2noc(C3CC3)n2)C1 (stereo not drawn) | -17.24 |
| CCOc1ccccc1CSc1nnc(CC2CCS(=O)(=O)C2)n1C (stereo not drawn) | 3.399 |
| NC(=O)NCC1CCCCN1C(=O)c1ccc(Cl)s1 (stereo not drawn) | 6.082 |
| CN1CCCC(c2cccc(CCC(=O)NCc3ccccn3)n2)C1 (stereo not drawn) | 93.1 |
| CC(c1ccccn1)N(C)C(=O)CN1CCN(c2ccccn2)CC1 (stereo not drawn) | -2.14 |
| Cc1cc(C(=O)NC(C)C(=O)Nc2cc(F)ccc2C)nc(C)n1 (stereo not drawn) | -4.486 |
| CN1CCN(Cc2cnc3n2CCN(C(=O)c2ccccn2)C3)CC1 | -0.6061 |

| SMILES | Percent Effect [%] |
| --- | --- |
| Cc1cc(CN2CCc3nc(-c4ccncc4)nc(O)c3CC2)c(C)s1 | 125 |
| CC(=O)Nc1nc(C(=O)NC(C)c2ccc3c(c2)OCCO3)cs1 (stereo not drawn) | 7.281 |
| O=C(c1ccoc1)N1CCCN(CC2CCOc3ccccc3C2)CC1 (stereo not drawn) | -7.228 |
| CCC(CC)C(=O)NCCC(=O)N1CCN(c2ccccn2)CC1 | 117 |
| CN(C)S(=O)(=O)N1CC[C@]2(O)CCN(c3cc(C#N)ccn3)C[C@@H]2C1 | -4.757 |
| CCn1ccnc1CN1CCCN(C(=O)c2cccn2C)CC1 | 1.946 |
| O=C1NC2(Cc3ccccc31)CN(CC1CCCC1)C2 | 92.98 |
| CN(C)C(CNCc1nc(-c2ccsc2)no1)c1cccs1 (stereo not drawn) | 32.89 |
| CC(NCC1CCN(CCO)CC1)c1ccc(F)c(Cl)c1 (stereo not drawn) | 2.095 |
| CS(=O)(=O)NCC1CCCN(C(=O)c2ccc3c(c2)CCCC3)C1 (stereo not drawn) | 4.156 |
| CC(C)C(O)CNC(=O)Nc1cccc(-c2nccs2)c1 (stereo not drawn) | 0.8901 |
| Cn1ccnc1C(=O)NCc1cc(=O)n2c(n1)CN(CC1CC1)CCC2 | -4.321 |
| CCOc1cccc2c1OCC(C(=O)NC(C)Cn1cccn1)=C2 (stereo not drawn) | -1.745 |
| CCOC(C)C(=O)NCc1ccc(N(C)C)cc1 (stereo not drawn) | 106.9 |
| CC(C)c1nc(-c2ccc(=O)[nH]n2)n(-c2ccc3c(c2)OCO3)n1 | -26.15 |
| CN(CC(C)(C)O)C(=O)Nc1ccc(F)c(-n2cccc2)c1 | 2.422 |
| Cc1nc(COCC2CN(C(N)=O)Cc3nccn3C2)cs1.O=C(O)C(F)(F)F (stereo not drawn) | 114.2 |
| O=C(O)C(F)(F)F.O=C(O)C(F)(F)F.O=C(c1ccsc1)N1CCOC2(CCN(Cc3cccnc3)CC2)C1 | -15.45 |
| COc1cccc(-n2cc(CN(C)Cc3ccnc(C(C)C)n3)cn2)c1 | 92.54 |
| Cn1cc(C(=O)N[C@@H]2CN(Cc3cccnc3)[C@@H]3CCCO[C@@H]32)cn1.O=C(O)C(F)(F)F.O=C(O)C(F)(F)F | -2.49 |
| O=C(O)CN(C(=O)c1ccccc1)[C@H]1C[C@H]2CCOC[C@H]2C1 | 112.1 |
| Cc1nn(-c2ccccc2)nc1C(=O)NCC(c1ccsc1)N(C)C (stereo not drawn) | -0.008163 |

| SMILES | Percent Effect [%] |
| --- | --- |
| CCOCC(O)CN1CCN(C(=O)CC(C)(C)C)CC1 (stereo not drawn) | 2.808 |
| CC(c1nnc(-c2ccccc2)o1)N1CCC(Nc2ccccc2)CC1 (stereo not drawn) | 109.3 |
| Cc1cc(-n2cccn2)ccc1CN1CCC(O)(CN2CCCCC2)C1 (stereo not drawn) | -16.49 |
| Cc1ccc(C2=CCN(C(=O)C3CCN(C)C(=O)C3)CC2)cc1 (stereo not drawn) | 92.67 |
| Cc1ccc(CN2Cc3ccnn3CC(COCc3cccnc3)C2)o1 (stereo not drawn) | -8.625 |
| Cn1cc(S(=O)(=O)NC(=O)C2(c3ccccc3)CCC2)cn1 | -6.386 |
| Cc1nn(C)c(C)c1C(C)NC(=O)Nc1cccnc1N1CCCC1 (stereo not drawn) | 8.996 |
| Cc1nc(CN(Cc2ccccc2)C2CCS(=O)(=O)C2)oc1C (stereo not drawn) | 1.056 |
| Cc1c(C2CCCN(C(=O)OC(C)(C)C)C2)n2c(nc1=O)CCC2 (stereo not drawn) | 101.7 |
| COCC1CN(C(=O)C2=CCCC2)Cc2cnn(CC3CC3)c21 (stereo not drawn) | -0.9151 |
| COCC1CCN(C(=O)c2cccc(S(=O)(=O)NCC3(C)COC3)c2)C1 (stereo not drawn) | -10.59 |
| CN(C)C[C@H]1OC[C@@H]2CCN(C(=O)c3ccco3)C[C@@H]21.O=C(O)C(F)(F)F | 5.332 |
| NC1CCN(C2CCN(c3ccc(-c4ccco4)cc3)CC2)CC1 | -26.06 |
| Fc1ccc(CN2CCOC[C@H](Oc3cccnc3)C2)cc1 | 4.64 |
| Cc1ccc(NC(=O)c2cccc(N(C)C)c2)nc1 | -7.622 |
| Cc1cnn(CC2CCCCN2C(=O)c2cccc3c2OCO3)c1 (stereo not drawn) | -2.775 |
| CC(C(=O)NCc1ccc(N2CCNC(=O)C2)cc1)c1cccs1 (stereo not drawn) | 88.68 |
| CS(=O)(=O)NCCN1CCSCC1c1ccc(Cl)cc1 (stereo not drawn) | 7.054 |
| COc1cccc(CN2CCN(C(=O)CN3CCOCC3)CC2)n1 | -0.8074 |
| C[C@@H]1C[C@H]2CN(C(=O)C3=CCCCC3)C[C@H]2O1 | 0.662 |
